Screening data (PubChem)
Rab9 prom act = activators of Rab9 promoter; Huh7 Rab9 promoter-luciferase reporter, luminescence, 24 h; Potency, µM (top dose mostly 9.22 µM), for inactives: at the top dose activation, negative = inhibition, usual class: activators; 320,000 compounds, 2.8% hits; AID 485297; further: % of control where 0% means no effect; nearly all actives have a fitted effect of over 60% in size
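Cells were plated at 1500 per well in reduced-serum medium with 10% FBS and left 2 h. Compound in DMSO was then added for 24 h at 37 °C. Reporter signal was read by luminescence after 10 min with luciferase detection reagent.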
NPC1 promoter act = activates the NPC1 promoter. 320,000 compounds, 2.4% hits. Potency, µM (series often up to 9.22 µM), for inactives: at the highest dose activation, usual class: activators. Huh7 NPC1 promoter luciferase reporter, 24 h; further: % of control where 0% means no effect; nearly all actives have a fitted effect of over 60% in size
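Stably transfected Huh7 (NPC1 promoter→luciferase), 1500 cells/well in Opti-MEM + 10% FBS, 2 h settle, then compound 24 h at 37 °C. Luminescence after 10 min with Amplite reagent.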
p53 reactivation = mutant p53 re-activation in reporter cells; H1299 p53-A138V BP100-luciferase reporter, luminescence, 24 h; Potency, µM (top dose mostly 92.2 µM), without a hit: top-dose activity change, positive = activation, actives largely listed as activators; 320,000 compounds, 0.063% hits; further: % of control where 0% means no effect; nearly all actives have a fitted effect of over 45% in size
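p53-null H1299 cells stably carrying temperature-sensitive p53-A138V and a BP100-luciferase reporter were pinned with compounds (4-point, 1:5 series) and held 24 hrs at 37 deg C. Luminescence was read 10 min after detection reagent.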
SMN2 splice enh = SMN2 splice variant enhancement; HEK293 SMN2-luciferase splicing reporter, luminescence, 30-36 h; Potency, µM (doses to about 46.1 µM), for inactives: top-dose activity change, positive = activation, actives largely listed as activators; 210,000 compounds, 2.8% hits; AID 1458; further: % of control where 0% means no effect; nearly all actives have a fitted effect of over 55% in size
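qHTS luciferase splicing reporter: luminescence rises when SMN2 exon 7 is included in transfected HEK293 cells. Compound exposure lasted 30-36 h at 37C, with 4.5 mM final sodium butyrate as control, followed by a ONE-Glo read.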
ELG1 genotoxic = genotoxicity induction in ELG1-luciferase HEK293T cells | HEK293T ELG1-luciferase reporter, luminescence, 16 h | Potency, µM (top dose mostly 46 µM), inactives show at the highest dose activity change, positive = activation, most hits filed as activators | 330,000 compounds, 1.3% hits; further: % of control where 0% means no effect; nearly all actives have a fitted effect of over 60% in size
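Quantitative HTS format in 1536-well plates. HEK293T ELG1-luciferase reporter cells receive test compound and are incubated 16 hr at 37 °C, 5% CO2; ONE-Glo added, 30 min room temperature, then luminescence read.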
FLuc modulator = counter-screen for miR-21 project: firefly luciferase inhibitors or activators; purified FLuc, Km substrates, luminescence inhibition; P08659; AID 588342; 360,000 compounds, 6.9% hits; Potency, µM (highest dose often 57.5 µM), for the others: at the highest dose activity change, negative = inhibition, hits mostly inhibitors;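 further: plate controls were vehicle for no effect and reference inhibitor for full effect; nearly all actives have a fitted effect of over 55% in size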
Target sequence (P08659 whole entry, looked up): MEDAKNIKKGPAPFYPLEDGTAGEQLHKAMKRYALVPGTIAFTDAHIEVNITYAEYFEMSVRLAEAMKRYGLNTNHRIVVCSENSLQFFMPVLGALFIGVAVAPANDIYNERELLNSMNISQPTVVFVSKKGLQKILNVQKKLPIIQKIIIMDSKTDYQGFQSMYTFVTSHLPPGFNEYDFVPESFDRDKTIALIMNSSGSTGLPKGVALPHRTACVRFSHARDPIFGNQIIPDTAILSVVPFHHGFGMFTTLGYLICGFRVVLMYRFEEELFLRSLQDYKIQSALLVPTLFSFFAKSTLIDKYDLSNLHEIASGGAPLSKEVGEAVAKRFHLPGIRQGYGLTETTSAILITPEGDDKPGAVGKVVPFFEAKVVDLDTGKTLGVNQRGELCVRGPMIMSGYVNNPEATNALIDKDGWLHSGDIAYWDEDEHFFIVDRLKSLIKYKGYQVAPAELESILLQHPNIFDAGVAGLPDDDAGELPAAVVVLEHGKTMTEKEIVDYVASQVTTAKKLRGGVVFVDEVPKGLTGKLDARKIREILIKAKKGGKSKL
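Purified P. pyralis luciferase (10nM final) with 10uM D-luciferin and 10uM ATP (Km levels) in 50mM Tris acetate pH 7.5, 10mM Mg acetate, 0.01% Tween-20, 0.05% BSA; qHTS 6-point titration, ~60 µM downward; luminescence read.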
An asterisk follows results filed as active; [ ] = another dose, or the depositor's remark. An excerpt weighted towards active compounds, which were near 7.3% of everything screened. The call rests on the fitted dose curve; in most records, active means well fitted curve in the direction sought with a large enough effect; inconclusive means small, poorly fitted or top-dose-only effect, or another doubt; inactive means no such curve, though single readings can be large; an effect the other way counts as inactive or inconclusive. Potency means the concentration at half of the fitted maximal effect.

For O=C(Nc1ccc(F)cc1)Nc1nnc(SCC(=O)N2CCCCC2)s1 the results were FLuc modulator 4.6%.
Cc1ccc(NC(=O)c2cnccn2)cc1 was read as Rab9 prom act 3.16µM*, NPC1 promoter act 2.51µM*, p53 reactivation 23.3%, SMN2 splice enh 6.31µM*, ELG1 genotoxic inconclusive and FLuc modulator inconclusive.
Screening CCC(C)(C)C(=O)Nc1nnc(CCc2ccccc2)s1 returned Rab9 prom act 3.98µM*, NPC1 promoter act 2.82µM*, p53 reactivation 17.7%, ELG1 genotoxic 20.6µM* and FLuc modulator inconclusive.
O=C(Nc1ccc(OC(F)F)c(Cl)c1)c1ccccn1 was read as Rab9 prom act 0.631µM*, NPC1 promoter act 1µM*, p53 reactivation 0.0%, SMN2 splice enh 11.2µM*, ELG1 genotoxic 2.31µM* and FLuc modulator 3.38µM*.
Screening CC(C)C(=O)c1cc2c(cc1NC(=O)c1ccccc1F)OCCO2 returned FLuc modulator 3.7%.
COc1cccc(C(=O)Nc2ccc(NC(C)=O)cn2)c1 was read as Rab9 prom act inconclusive, NPC1 promoter act inconclusive, p53 reactivation 27.6%, SMN2 splice enh inconclusive, ELG1 genotoxic inconclusive and FLuc modulator 21.3µM*.
`O=C(O)c1cccc(NC2=Nc3cccc4cccc2c34)c1` gave Rab9 prom act inconclusive, NPC1 promoter act 0.447µM*, p53 reactivation 8.6%, ELG1 genotoxic 7.3µM* and FLuc modulator 0.477µM*.
For C=CCOC(=O)N[C@H](/C(C(=O)OC)=C(\C)NCc1ccccc1)c1cccc(C(F)(F)F)c1 the results were SMN2 splice enh 8.7%.
`CC(C)c1ccc(Nc2c(-c3ccco3)nc3ccccn23)cc1` gave SMN2 splice enh inconclusive and FLuc modulator 23.9µM*.
For COc1cc(CNc2ccc(N3CCCC3)cc2)cc(Cl)c1OC the results were Rab9 prom act 13.8%, NPC1 promoter act 1.1%, p53 reactivation 3.4%, SMN2 splice enh -37.0%, ELG1 genotoxic 2.9% and FLuc modulator 9.53µM*.
Cc1ccc(Cl)cc1NC(=O)N1CCC(CN2CCCCCC2)CC1 was read as FLuc modulator 0.0%.
`CC(C)N1C(=O)S/C(=C/c2ccccc2OCc2ccc(C(=O)O)cc2)C1=O` gave Rab9 prom act -4.8%, NPC1 promoter act 0.2%, p53 reactivation 10.3%, SMN2 splice enh 6.0%, ELG1 genotoxic 8.7% and FLuc modulator inconclusive.
`Cc1ccn2cc(C(=O)Nc3nnc(C)s3)nc2c1` gave Rab9 prom act 3.16µM*, NPC1 promoter act inconclusive, p53 reactivation inconclusive, ELG1 genotoxic inconclusive and FLuc modulator 15.1µM*.
`Cc1cccc(NC(=O)c2ccc3c(Cl)c4c(nc3c2)CCCC4)n1` gave Rab9 prom act 0.562µM*, NPC1 promoter act 1.12µM*, p53 reactivation inconclusive, SMN2 splice enh 3.16µM*, ELG1 genotoxic 2.91µM* and FLuc modulator 0.675µM*.
For O=C(N/N=C/c1ccoc1)c1ccccc1O the results were Rab9 prom act -2.2%, NPC1 promoter act 1.8%, p53 reactivation 10.8%, ELG1 genotoxic inconclusive and FLuc modulator 10.7µM*.
Screening COc1ccc(/C=C2/SC(=S)N(CCCC(=O)Nc3cccc(O)c3)C2=O)cc1 returned Rab9 prom act -6.6%, NPC1 promoter act -4.4%, p53 reactivation inconclusive, ELG1 genotoxic 6.1% and FLuc modulator 13.5µM*.
`COc1cc2c(cc1OC)C1C(=O)c3ccc4c(c3OC1CO2)C=CC(C)(C)O4` (stereo unspecified) gave SMN2 splice enh -73.1%.
For O=C(Oc1ccccc1)c1cc2ccccc2oc1=O the results were Rab9 prom act -4.8%, NPC1 promoter act 1.2%, p53 reactivation 0.8%, SMN2 splice enh -0.1%, ELG1 genotoxic 2.3% and FLuc modulator 15.1µM*.
O=c1[nH][nH]cc1C=Nc1ccccc1O was read as Rab9 prom act -9.8%, NPC1 promoter act 2.0%, p53 reactivation 10.8%, SMN2 splice enh inconclusive, ELG1 genotoxic -2.2% and FLuc modulator 0.6%.
`COc1ccc(-c2ccc3c(N)c(C(=O)Nc4cccc(C)c4)sc3n2)cc1` gave SMN2 splice enh 1.78µM* and FLuc modulator 1.1%.
`CC1CCCCN1CCNC(=O)c1ccc(Cn2c(SCc3ccccc3)nc3cccnc32)cc1` (stereo unspecified) gave SMN2 splice enh 7.7% and FLuc modulator 13.5µM*.
`N#Cc1c(-n2ncnc2-c2ccc(Br)cc2)sc2c1CCCCC2` gave SMN2 splice enh 5.6% and FLuc modulator 1.2µM*.
`CCc1ccc(/C=C\C(=O)N2CCc3ccccc3C2)cc1` gave Rab9 prom act 1.9%, NPC1 promoter act 2.7%, p53 reactivation 11.6%, SMN2 splice enh -2.8%, ELG1 genotoxic inconclusive and FLuc modulator 7.57µM*.
Screening Fc1cccc(Cl)c1/C=N\N=C1c2ccccc2-c2ccccc21 returned SMN2 splice enh -6.5%[9.22 µM].
O=C(NC(=S)NC1CCCCC1)c1ccccc1 was read as Rab9 prom act inconclusive, NPC1 promoter act inconclusive, p53 reactivation inconclusive, ELG1 genotoxic inconclusive and FLuc modulator 15.1µM*.
CCOC(=O)C1CCN(c2ncnc3c2c(-c2ccccc2)cn3-c2ccc(Cl)cc2)CC1 was read as FLuc modulator -3.6%.
COc1ccc(C(CC(=O)NCc2ccc(Cl)cc2)N2Cc3ccccc3C2=O)cc1OC (stereo unspecified) was read as FLuc modulator -1.2%.
`COc1cccc(NC(=O)c2ccc(CN3CCc4ccccc4C3)cc2)c1` gave Rab9 prom act -21.0%, NPC1 promoter act -8.4%, p53 reactivation -2.8%, ELG1 genotoxic 15.4% and FLuc modulator 19µM*.
CCOc1ccc2nc(NC(=O)CS(=O)(=O)c3ccccc3)sc2c1 was read as Rab9 prom act 1.0%, NPC1 promoter act -1.3%, p53 reactivation -11.1%, SMN2 splice enh 6.3%, ELG1 genotoxic 20.8% and FLuc modulator 12µM*.
